BAZ2B block = inhibitors of human BAZ2B bromodomain; Q9UIF8; AlphaScreen BAZ2B-H3K14Ac peptide displacement; Potency, µM (titrated, usually from 114 µM), actives largely listed as inhibitors; 360,000 tested, 4.4% active; note: nearly all actives have a fitted effect of over 60% in size
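Complex of BAZ2B and biotin-H3K14Ac (50 nM apiece) forms over 30 min at RT, then faces library compounds up to 110 uM for another 30 min; AlphaScreen beads added, 20 min dark incubation, luminescence read.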
JMJD2A Tudor inh = JMJD2A Tudor domain (human) inhibition; O75164; AlphaScreen JMJD2A-Tudor / H3K4me3 peptide binding; 390,000 tested, 4.4% active; Potency, µM (doses to about 114 µM), hits mostly inhibitors; AID 504339; note: nearly all actives have a fitted effect of over 50% in size
CtBP-E1A inh = blocks the CtBP interaction with E1A | 340,000 tested, 0.49% active | AlphaScreen GST-E1A/His-CtBP binding, 1536-well; stronger effect = lower value | AID 651724 | activity change, % (concentration not given with the values); in the data active = activity change below about -65%; inconclusive = mostly about -30% to -63%
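Homogeneous bead-based format: GST-tagged E1A captured on glutathione donor beads, His-tagged CtBP on nickel acceptor beads; compounds precede bead addition by 2 h at 37 °C.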
HP1b binding inh = HP1-beta chromodomain-methylated histone interaction inhibition | AlphaScreen HP1-beta / biotin-H3K9me3 peptide binding | Potency, µM (series often up to 114 µM), usual class: inhibitors | 390,000 tested, 0.56% active | AID 540317; note: nearly all actives have a fitted effect of over 70% in size
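AlphaScreen: HP1-beta (50 nM) preformed 30 min with biotin-H3(1-18)K9me3 peptide (50 nM) in PBS pH 7.4, 0.01% Tween-20. Compound added for 30 min at RT, then streptavidin donor/nickel chelate acceptor beads (10 ug/mL) for 30 min.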
G9a block = G9a (human) methyltransferase inhibition. AID 504332. Q96KQ7. G9a H3K9 monomethylation, AlphaScreen, 2 h. Potency, µM (highest dose often 102 µM), usual class: inhibitors. 350,000 tested, 8.8% active; note: nearly all actives have a fitted effect of over 75% in size
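Enzyme 20 nM + cpd, 15 min RT; add b-H3K9 pep 500 nM / SAM 20 uM; 2 h RT; anti-H3K9me1 Ab 0.5 ug/mL + SA donor / anti-rabbit acceptor beads 20 ug/mL each, 10 min; AlphaScreen read.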
Six1-Eya2 inh = blocks human Six1 binding to Eya2. AlphaScreen GST-Six1/His-Eya2 binding, biochemical; stronger effect = lower value. Q15475+O00167. 360,000 tested, 0.56% active. activity change, % (concentration not given with the values); in the data active = activity change below about -65%; inconclusive = mostly about -30% to -63%
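GST-Six1 + His-Eya2 (5X stock: 250/500 nM); Tris pH 8.0, 300 mM NaCl, 0.05% BSA, 0.02% Tween 20; GSH donor/Ni acceptor beads; 1 h 37 °C dark; AlphaScreen readout.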
Numbers stand for hits; . = inactive; ? = inconclusive; / = not tested or not shown; ! = not confirmed by another sample; [ ] = remark or other dose. Only some compounds are listed: those with a hit (about 10% of all), similar ones and a draw of the others. Unless noted, calls come from the whole dose curve; as a rule, active = well fitted inhibition curve with a large enough effect; inconclusive = small, poorly fitted or top-dose-only effect; inactive = no such curve, though single readings can be large or run the other way.

SMILES | BAZ2B block | JMJD2A Tudor inh | CtBP-E1A inh | HP1b binding inh | G9a block | Six1-Eya2 inh
C[C@H]1CN([C@@H](C)CO)C(=O)Cc2cc(NC(=O)C3CC3)ccc2O[C@H]1CN(C)Cc1ccc(Oc2ccccc2)cc1 | / | ? | . | . | / | .
CC(C)Cc1ccc(-c2cc3nc(NCC4CC4)ccn3n2)cc1 | / | / | . | / | / | .
COc1ccc(NC(=O)CSc2nc(-c3cccs3)cc(C(F)(F)F)n2)cc1OC | . | . | / | . | . | /
COc1ccc(N(C(=O)c2ccncc2)S(=O)(=O)c2cccc([N+](=O)[O-])c2)cc1 | . | ? | . | . | 79µM | .
CC(=O)Nc1ccc(S(=O)(=O)NNC(=O)COc2ccc(Cl)cc2Cl)cc1 | . | . | . | . | 50µM | .
Clc1cncc(Cl)c1NNc1c2ccccc2nc2ccccc12 | ? | ? | . | . | 1.3µM | .
CCC(C)COC(=O)C(C#N)c1nc2ccccc2nc1N1CCCCC1 (stereo unspecified) | . | . | . | . | . | .
COc1ccc(OC)c(-c2noc(N3CCN(c4cc(C)ccc4C)CC3)n2)c1 | . | . | / | . | . | /
COc1cccc(/C=N/n2c(COc3ccccc3)n[nH]c2=S)c1O | . | 50.1µM | . | ? | 15.8µM | .
CCOC(=O)N1CCN(S(=O)(=O)N2CCCC(C(=O)NCc3ccc(OC)cc3)C2)CC1 (stereo unspecified) | . | . | . | . | . | .
COc1cccc(CN2CCSCC2)c1OC | 79µM | 20µM | . | ? | / | .
CC(Sc1cccc[n+]1[O-])C(=O)Nc1ccc([N+](=O)[O-])cc1Cl (stereo unspecified) | . | . | . | . | 50.1µM | .
COc1ccccc1-c1cc(NC(=O)COc2ccc(C)c(C)c2)n(-c2ccccc2)n1 | . | . | / | . | . | /
Cc1[nH]c2ccccc2c1C(=O)C(=O)NC1CC(=O)N(c2ccc(F)cc2)C1 (stereo unspecified) | . | . | . | . | 50.1µM | .
Cc1cc(C)n(-c2cccc3cccnc23)n1 | . | . | . | . | .[12.7 µM] | .
COc1ccc(-c2cn3cc(C(F)(F)F)cc(Cl)c3n2)cc1 | . | . | . | . | .[12.7 µM] | .
COc1ccc(N(C(=O)c2snc(C(N)=O)c2N)C(C(=O)NCc2ccccc2)c2ccc(O)cc2)cc1 (stereo unspecified) | . | . | . | . | . | .
CCCOc1ccc(N2C(=O)C3ON(c4ccccc4)C(CCC)C3C2=O)cc1 (stereo unspecified) | . | . | . | . | 40µM | .
Cc1nc(SCC(=O)Nc2c(C)n(C)n(-c3ccccc3)c2=O)c(C#N)c(C)c1C | . | . | / | . | .[12.7 µM] | .
CC(=NNC(=S)N1CCN(C2CCCCCC2)CC1)c1ccccn1 | / | 18µM | . | ? | / | -92
COc1cccc(Cc2nc3ccccc3nc2SCC(=O)NCc2ccc(C)cc2)c1 | . | . | / | . | . | /
CCCCCn1c(SCCN2CCOCC2)nc2c1c(=O)[nH]c(=O)n2C | . | . | . | . | 25µM | .
COc1ccc(N=Nc2cc(-c3ccccc3)ccc2O)cc1 | 10µM | 13µM | -69 | ? | ? | ?
Cc1cc(/C=N/n2cnnc2)c(C)n1-c1ccc(OCc2ccc(F)cc2)cc1 | ? | 56µM | . | ? | ? | .
Cn1c(=O)c2cc(S(=O)(=O)NC(C(=O)N3CCCCCC3)c3ccccc3)ccc2n(C)c1=O (stereo unspecified) | . | . | . | . | 44.7µM | .
SMILES | BAZ2B block | JMJD2A Tudor inh | CtBP-E1A inh | HP1b binding inh | G9a block | Six1-Eya2 inh
CCOC(=O)c1cc(S(=O)(=O)Nc2ccccc2OCC)[nH]n1 | 50µM | 50µM | / | . | 8.9µM | /
Cn1c(N)c(C(=O)CSc2nn(-c3ccc(F)cc3)c(=S)s2)c(=O)n(C)c1=O | . | . | . | . | ? | .
CCNC(=S)NNC(=O)CSc1nc2ccccc2n1C | . | 89µM | . | . | / | .
Cc1cc(C)cc(NC(=O)CCS(=O)(=O)c2cccc3nsnc23)c1 | . | . | / | . | . | /
CS(=O)(=O)Nc1ccc(C2=NN(C(=O)c3ccco3)C(c3ccccc3F)C2)cc1 (stereo unspecified) | / | . | . | . | 50µM | .
CN(C)CCOc1cccc(Cl)c1 | ? | 22µM | . | ? | 8.9µM | .
CC1=[N+](C)c2c(ccc3cccnc23)C1(C)C | 40µM | 25µM | . | ? | 3.2µM | ?
CCC(Oc1ccccc1)C(=O)Nc1ccccc1OCc1cc(=O)n2ccccc2n1 (stereo unspecified) | . | . | / | . | . | /
O=C(CSc1ncnc2sc3c(c12)CCCCC3)NCc1ccco1 | ? | . | . | . | ? | .
CCCC(=O)NC(=S)Nc1cccc(-c2nc3ncccc3o2)c1 | . | . | . | . | 22µM | .
COc1cc(OC)cc(-c2sc3ccc(OC)cc3c2C#CCCO)c1 | ? | . | . | . | .[0.501 µM] | .
Cc1cc(C(=O)CSc2cccc[n+]2[O-])c(C)n1-c1ccc(Br)cc1 | 50µM | / | / | / | 35µM | /
CN(CC(=O)Nc1cccc(F)c1)C(=O)c1cc(-c2ccco2)nc2ccccc12 | 50µM | 10µM | . | 50µM | .[0.501 µM] | .
O=C(OCc1ccccc1)N(CCCCN(CCCNCc1ccccc1)C(=O)OCc1ccccc1)CCCNCc1ccccc1 | / | . | . | . | / | .
NC(=O)CSc1nnc(-c2ccc(S(=O)(=O)N3CCCC3)cc2)n1Cc1ccco1 | . | . | . | . | ? | .
O=C(CCSCCc1ccccn1)Nc1ccc(Cl)cc1 | . | . | / | . | . | /
Cc1cc(C)c2cc(C#N)c(NCCNC(=O)c3ccncc3)nc2c1 | / | / | . | / | / | .
COc1ccc(/C=N/n2c(C)nc3ccccc3c2=O)cc1OC | . | . | . | . | . | .
O=C(c1cccnc1)N1CCN(CCCc2ccccc2)CC1 | / | 5µM | . | 56µM | ? | .
CCCCn1nc(NC(=O)c2cccc(Cl)c2)c2cc3ccc(C)cc3nc21 | . | . | / | . | . | /
OCC1CCCN(Cc2ccc(-c3ccccc3)cc2)C1 (stereo unspecified) | ? | 2.2µM | . | ? | / | .
CCOc1ccc2c(c1)/C(=N/N1C(=O)c3ccccc3C1=O)C(=O)N2 | . | . | . | . | . | .
NS(=O)(=O)c1cccc(C(=O)NC2CCSc3ccccc32)c1 (stereo unspecified) | . | . | . | . | ? | .
COc1ccc(CNc2ncnc3cc(OC)c(OC)cc23)cc1 | . | .[11.4 µM] | . | . | 39.8µM | .
Cc1noc(C)c1-c1ccc2ncnc(NCc3cc(F)cc(F)c3)c2c1 | / | . | / | / | / | /
c1ccc(-c2csc(NNC3=NCCCCC3)n2)cc1 | ? | .[11.4 µM] | . | ? | 10µM | .

Bioassay records from PubChem.
